Data taken from PubChem BioAssay AID602248 (The Scripps Research Institute Molecular Screening Center, 2012).
Hit rate of the full screen: of about 360,000 compounds, about 1,700 (0.47%) were called active. Shown is part of a subset that was picked to be rich in actives. Values without a mark were called inactive. Cut-off read from the data, not from the text of the source: active = activation above about 15%; inactive = the rest.

test: counter-screen for M1 agonists: effect in parental CHO-K1 cells (AID 602248); conditions: Fluo-8 calcium fluorescence, at 3 µM, hits give high values, scaled to maximal ATP response, vehicle zero;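 note: untransfected CHO-K1 host cells lacking M1 receptor as counterscreen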

Row | SMILES | activation
1 | COCc1c(N)c(C)nc(Cl)c1C#N | 16.9% (active)
2 | CN(C(=O)CC1C(=O)NCCN1Cc1ccc2ccccc2c1)C1CCOCC1 (stereo not given) | 0.91%
3 | COc1ccc(C(=O)CSc2nnnn2C)c(OC)c1 | -0.15%
4 | O=C(NNC(=S)NCc1ccccc1)c1ccc(OC(F)F)cc1 | 15.8% (active)
5 | CC(=O)N1CCC(N(C(=O)Nc2ccc(Cl)cc2)C(C)C)CC1 | 1.09%
6 | CC(O)CNCCOc1cccc(Oc2ccccc2)c1 (stereo not given) | 1.52%
7 | Cc1onc(-c2ccccc2)c1C(=O)N1CCN(S(=O)(=O)c2ccccc2C(F)(F)F)CC1 | 0.62%
8 | COC(=O)COc1ccc2c(=O)c(Oc3ccccc3Br)coc2c1 | 0.1%
9 | COc1ccccc1CCC(=O)NNC(=O)c1ccncc1 | 0.44%
10 | CCCCC(CC)CNC(=O)C(=O)C1C(=O)Nc2ccccc21 (stereo not given) | -0.65%
11 | CN1C(C)(C)CC(NC(=O)CCC(=O)NC2CC(C)(C)N(C)C(C)(C)C2)CC1(C)C | 0.35%
12 | O=C(COc1ccccc1[N+](=O)[O-])NC1CC1 | 1.25%
13 | O=C(CSc1ccc(Cl)cc1)NC1CC1 | -0.25%
14 | CCC(CC)C(=O)Nc1c2c(nn1-c1ccc(C)cc1)CS(=O)(=O)C2 | -0.47%
15 | O=C1NC[C@H](CCCCN2C[C@H](Cc3ccc(O)cc3)N(CCc3ccccc3)C(=O)C2=O)N(CCc2ccccc2)C1=O | 0.62%
16 | O=C(CN1C(=O)CSC1=O)N1CCCC(Nc2ccc(F)cc2)C1 (stereo not given) | 1.24%
17 | Cc1c(C(=O)NCc2ccc(C#N)cc2)sc(=O)n1Cc1ccc(C(=O)N(C)C)cc1 | -0.19%
18 | COc1ccc(C(=O)OCC(=O)Nc2cccc(C(C)=O)c2)cc1OC | 2.14%
19 | O=C(CCCOc1ccccc1)Nc1cccc(C(=O)O)c1 | 0.45%
20 | CC(=O)Oc1ccc(-c2cccc(C(=O)N3CCCCC3)c2)cc1 | 2.44%

Row | SMILES | activation
21 | COc1ccccc1N1CCN(c2ncnc3sc(C)c(-c4ccccc4)c23)CC1 | 0.5%
22 | CC/C(=N\NC(=S)NC(C)C)c1ccc(OC(F)F)cc1 | 0.04%
23 | Cc1ccc(OCc2cc(C(=O)N(C)CCn3ccnc3C)no2)cc1C | 3.36%
24 | Cc1ccc(Cc2cncc(O)c2)cc1S(=O)(=O)O | 0.27%
25 | COc1cc(NC(=O)c2ccc(CNc3c(N4CCCC4)c(=O)c3=O)cc2)cc(OC)c1OC | 0.42%
26 | O=C(Cc1ccc(Cl)cc1)NC(=S)Nc1ccccc1O | 29.2% (active)
27 | CCOC(=O)C1CCN(Cc2nnc(-c3cccc(Br)c3)o2)CC1 | 16.3% (active)
28 | CCC(=O)c1cc(F)ccc1OCC(=O)Nc1ccc2c(c1)OCCO2 | 0.59%
29 | Cc1cc2oc(=O)cc(CN3CCN(S(=O)(=O)c4cccs4)CC3)c2cc1C(C)C | 1.53%
30 | COc1ccccc1CNc1nc(Nc2ccccc2Cl)c2sccc2n1 | 7.11%
31 | Cc1oc2nc(SCC(=O)Nc3ccc(S(N)(=O)=O)cc3)nc(NC(=O)c3ccccc3)c2c1C | 0.44%
32 | Cc1ccc(NS(=O)(=O)c2cn(C)c(=O)n(C)c2=O)c(C)c1 | 0.05%
33 | O=C(/C=C/c1c(F)cccc1Cl)Nc1nn[nH]n1 | 22% (active)
34 | COc1ccc(N(CCC#N)S(=O)(=O)c2ccc(Cl)cc2)cc1 | 1.81%
35 | COc1cccc(C2c3[nH]c4ccccc4c3CCN2Cc2cccc(C)n2)c1 (stereo not given) | 1.31%
36 | COc1cccc2c1C(=O)c1c(O)c3c(c(O)c1C2=O)CC(O)(C(C)=NNC(=O)c1ccc(Cl)c(Cl)c1)CC3OC1CC(N)C(O)C(C)O1 (stereo not given) | 7.82%
37 | CC(C)C(=O)NCC(c1cccs1)S(=O)(=O)c1ccc(F)cc1 (stereo not given) | 2.59%
38 | NC(=O)C1=C[C@H](c2csc3ccccc23)C[C@H](OCc2ccc(CO)cc2)O1 | 15.6% (active)
39 | COc1cc(C(=O)NCc2ccc3c(c2)cc(C)n3C)cc(OC)c1OC | -0.48%
40 | N#CC1(NC(=O)COC(=O)CCN=C2NS(=O)(=O)c3ccccc32)CCCCC1 | 1.21%

Row | SMILES | activation
41 | CCc1ccccc1NC(=O)Cc1cn(C)c2ccccc12 | 8.41%
42 | O=S1(=O)CC(N2CCN(Cc3ccccc3F)CC2)CN1Cc1cn(Cc2ccccc2)nn1 (stereo not given) | 0.46%
43 | COc1ccc(NC(=O)Nc2ccc3nsnc3c2)cc1 | 19.9% (active)
44 | CCc1cc2c(N3CCN(c4nnc(CC)s4)CC3)ncnc2s1 | 3.43%
45 | Cc1nn(C(C)C(=O)N2CCOCC2)c(=O)c2nn(-c3ccccc3)c(C)c12 (stereo not given) | 2.09%
46 | Cc1ccccc1Nc1nc(N)nc(CSc2ccccc2)n1 | 0.45%
47 | OCCN1CCN(c2ncnc3c2ncn3[C@H]2CN(Cc3ccco3)C[C@@H](CO)O2)CC1 | 0.92%
48 | S=C1Nc2cc(Cl)ccc2Sc2ccccc21 | 1.17%
49 | c1ccc2c(c1)nnn2-c1ccncc1 | 0.33%
50 | CCSc1nc2sc3c(c2c(=O)[nH]1)CC(C)(C)OC3 | 0.45%
51 | CN1C(=O)c2cccc3c(N)ccc(c23)C1=O | 28.8% (active)
52 | Nc1cc(=O)n(Cc2ccccc2)c(=O)n1Cc1ccccc1 | 0.11%
53 | O=c1c2ccccc2c(-c2ccc(Br)cc2)nn1Cc1ccccc1 | 0.4%
54 | CCN(CC)CCCC(C)n1c2nc(=O)[nH]c(=O)c-2nc2cc(Cl)ccc21 (stereo not given) | 150% (active)
55 | CCCc1c(C(=O)N/N=C(\C)CCc2ccc(OC)cc2)nnn1-c1nonc1N | 0.32%
56 | CC(C)CNC(=S)NNC(=O)c1ccccc1OC(F)F | 0.18%
57 | Cc1nc(NC(CC(C)C)C(=O)O)c2nc(C)oc2n1 (stereo not given) | -0.16%
58 | Cc1ccc2c(=O)oc(N(C)C)nc2c1 | -0.31%
59 | C=CCNC(=O)/C=C/c1ccc(C(C)C)cc1 | -0.17%
60 | O=C(CNCc1ccc(Cl)cc1)Nc1cccc(C(=O)O)c1 | 18.2% (active)
